According to PubChem BioAssay (NCI):
About 83,000 compounds went through this panel and 20% of them were active in at least one assay; those are over-represented in the sample as a whole.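 Cell lines were cultured in 96-well plates, exposed to a single compound concentration, and assessed for percent growth 48 hours later.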 Activity calls are given as the source filed them. How the source made its calls: active means growth percent below 10; inactive means the rest.

system: MDA-MB-468 breast; assay: NCI-60 one-dose screen, 48 h (100 = growth as untreated, 0 = no growth, -100 = all killed); settings: 10 µM unless noted

Row | Structure (SMILES) | growth
1 | CCC1=CCC[C@@]2(C)CCC[C@@]3(C)CCCC(C)(C)[C@]1([O-])[O+]32 | 94.5% (inactive)
2 | COc1ccc(C2c3sc4c(C)cccc4c3Oc3nc(CC(=O)Nc4ccccc4)[nH]c(=O)c32)cc1 (stereo unspecified) | 18.6% (inactive)
3 | N#Cc1c(-c2ccc(Cl)cc2)nc(NN=Cc2cccc(Cl)c2)nc1N1CCOCC1 | 85.1% (inactive)
4 | CCC(=C(c1ccc(OCCCN(C)C)cc1)c1ccc(OCCCN(C)C)cc1)c1ccc(Cl)cc1 | -74.4% (active)
5 | CC(C)OCc1cc(CN2CCN(c3cccc(Cl)c3)CC2)c(O)c2ncccc12 | -15.4% (active)
6 | CCCCC(C#N)C(N)=O (stereo unspecified) | 119% (inactive)
7 | CN(C)CCSC1=Nc2ccc(Cl)cc2C(c2ccccc2Cl)N(C)C1 (stereo unspecified) | 58.4% (inactive)
8 | CN1CCN(Cc2ccc(NC(=O)c3cccc(C#Cc4c(N)ncc5ccc(F)cc45)c3)cc2C(F)(F)F)CC1 | -61.7% (active)
9 | COc1c(C)c2c(c(O)c1C/C=C(\C)CCC(=O)O)C(=O)OC2 | 37.9% (inactive)
10 | c1csc(-c2cn3nc(-c4c[nH]c5ccccc45)sc3n2)c1 | 19.4% (inactive)
11 | CC(=O)[C@@H]1CCC=C2CC[C@]3(C)[C@@H](CC[C@@H]4[C@@]5(C)CCCNC(C)(C)[C@@H]5CC[C@]43C)[C@H]21 | -77.9% (active)
12 | COc1cccc(C2=NN3C(C2)c2cc(Br)cc(OC)c2OC32CCN(Cc3ccccc3)CC2)c1 (stereo unspecified) | 96.4% (inactive)
13 | COc1cc(-n2cc(-c3cc(O)c(C/C=C(\C)CCC=C(C)C)c(O)c3)nn2)cc2c1O[C@]1(C)CC[C@@H](O)C(C)(C)[C@H]1C2 | -14.6% (active)
14 | CO[C@H]1CC(O[C@@H]2/C(C)=C/C[C@@H]3C[C@@H](C[C@]4(CC[C@H](C)[C@@H](C5CCCCC5)O4)O3)OC(=O)[C@@H]3C=C(C)/C(=N/O)[C@H]4OC/C(=C\C=C\[C@@H]2C)[C@]43O)O[C@@H](C)C1O (stereo partly specified) | -87% (active)
15 | Clc1ccc(C2=NN[C@H](c3cn(-c4ccccc4)nc3-c3ccccc3)C2)cc1 | 57.1% (inactive)
16 | COc1cccc(/C=C/C(=O)c2cc3c(N)c(C(=O)Nc4ccccc4)sc3nc2C)c1 | 15.3% (inactive)
17 | Cc1ccc(-c2nc(N3CCNCC3)c3oc(-c4ccc(C)cc4)nc3n2)cc1 | -33.5% (active)
18 | O=C(CCCCCCN1CC(=O)N2[C@@H](c3ccccc3)c3[nH]c4ccccc4c3C[C@H]2C1=O)NO | 53.7% (inactive)
19 | NS(=O)(=O)c1ccc(C(=O)N=Nc2c(O)[nH]c3c(F)cccc23)cc1 | 96.3% (inactive)
20 | CCCS(=O)(=O)Nc1cccc(Nc2ncnc3cc(NC(=O)CCl)ccc23)c1Cl | -41.8% (active)
21 | NC1=Nc2cc(OCCCCN3Cc4ccccc4C3)c(OCC3CC3)cc2C12CCCC2 | 7.97% (active)
22 | O=c1[nH]c2ccccc2cc1-c1nnc(Cc2ccccc2)o1 | 53.9% (inactive)
23 | COc1cc(C(=O)Nc2ccc(-c3nc4ccccc4[nH]3)cc2)cc(OC)c1OC | 6.62% (active)
24 | CC(=O)Oc1ccc(O)cc1 | 95.5% (inactive)
25 | COc1ccc2nc3cc([N+](=O)[O-])ccc3c(NNc3ccccc3)c2c1 | 58.3% (inactive)
26 | Oc1cccc(-c2nc(N3CCOCC3)c3c4c(sc3n2)CCCC4)c1 | 46.1% (inactive)
